Among all 57,000 compounds or so, about 200 (0.35%) were called active.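 The calls were made as follows: active = mean inhibition of replicates at least 50% and every single replicate also reaching 50%; inconclusive = mean inhibition at least 50% but some replicate falls below 50%; inactive = mean inhibition under 50%.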 Many of the other results were omitted from the sample, so actives are more common in it than they were.
Molecular target: Histone-lysine N-methyltransferase EZH2 (Homo sapiens) (UniProt Q15910)
Sequence (Q15910 whole entry, looked up): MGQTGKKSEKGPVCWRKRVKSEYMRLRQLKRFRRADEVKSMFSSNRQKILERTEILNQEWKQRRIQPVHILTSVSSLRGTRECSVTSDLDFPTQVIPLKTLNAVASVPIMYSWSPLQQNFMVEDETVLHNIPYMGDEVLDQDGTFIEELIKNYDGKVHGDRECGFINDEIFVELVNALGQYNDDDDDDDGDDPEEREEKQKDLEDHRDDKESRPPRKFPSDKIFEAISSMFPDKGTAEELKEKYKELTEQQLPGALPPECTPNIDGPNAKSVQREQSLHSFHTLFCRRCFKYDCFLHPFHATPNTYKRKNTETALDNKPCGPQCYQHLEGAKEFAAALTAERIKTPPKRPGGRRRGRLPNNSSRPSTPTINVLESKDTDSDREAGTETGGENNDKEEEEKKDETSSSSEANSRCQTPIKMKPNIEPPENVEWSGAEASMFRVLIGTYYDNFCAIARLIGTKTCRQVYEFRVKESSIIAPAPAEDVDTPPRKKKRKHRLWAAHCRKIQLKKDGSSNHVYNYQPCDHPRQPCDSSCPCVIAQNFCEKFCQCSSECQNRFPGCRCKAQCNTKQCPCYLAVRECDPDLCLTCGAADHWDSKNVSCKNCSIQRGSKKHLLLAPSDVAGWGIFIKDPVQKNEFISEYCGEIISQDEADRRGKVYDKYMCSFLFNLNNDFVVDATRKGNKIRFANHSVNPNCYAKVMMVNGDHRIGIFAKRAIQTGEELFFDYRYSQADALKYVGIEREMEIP
Assay: EZH2/PRC2 methyltransferase inhibitors, primary screen, biochemical, DELFIA time-resolved fluorescence, single point (AID 651548);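 also: dimethyl H3K27 on biotinylated H3 21-44 peptide detected by antibody; plate controls were median neutral control wells for no effect and median positive control wells for full effect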
Conditions: PRC2 H3K27 methylation, DELFIA TRF, 1 h; at 12.5 µM; active compounds read high

inhibition, inactive:
C[C@H]1CN([C@@H](C)CO)S(=O)(=O)c2ccc(C#CC3CCCC3)cc2O[C@@H]1CN(C)C(=O)c1cccc(F)c1 14.8%
O=C(CCN1CCCCC1)N[C@H]1CC[C@H](CCNS(=O)(=O)c2ccc(F)cc2)O[C@@H]1CO 4.74%
CNC[C@@H]1Oc2cc(C#CC3(O)CCCC3)ccc2S(=O)(=O)N([C@@H](C)CO)C[C@H]1C -0.413%
O=S(=O)(NCC[C@H]1CC[C@@H](NS(=O)(=O)c2ccccc2Cl)[C@@H](CO)O1)c1ccc(Cl)cc1 -8.5%
CO[C@H]1CN(C)C(=O)c2ccc(NC(=O)C3CCCC3)cc2OC[C@@H](C)NC[C@@H]1C 7.43%
O=C(Nc1ccccc1F)N[C@@H]1C=C[C@H](CC(=O)N2CCCCC2)O[C@@H]1CO -6.07%
CN(C)C(=O)C[C@H]1C[C@@H]2c3cc(NC(=O)NC4CCCCC4)ccc3O[C@@H]2[C@@H](CO)O1 9.52%
COc1ccc(NC(=O)N[C@H]2CC[C@@H](CCNS(=O)(=O)c3cccc(Cl)c3)O[C@H]2CO)cc1 -37.3%
CC(C)NC(=O)N[C@@H]1CC[C@H](CC(=O)NCCN2CCCC2)O[C@@H]1CO -11.4%
CC(C)NC(=O)N[C@@H]1C=C[C@@H](CC(=O)N2CCCCC2)O[C@@H]1CO 7.89%
CCC(=O)N1C[C@@H](C)[C@@H](OC)CN(C)C(=O)c2ccc(NC(=O)c3ccccc3)cc2OC[C@H]1C 2.93%
O=C(C[C@@H]1C=C[C@@H](NS(=O)(=O)c2ccc(F)cc2)[C@@H](CO)O1)NCCN1CCCCC1 7.22%
COc1cccc(NC(=O)Nc2ccc3c(c2)OC[C@@H](C)NC[C@@H](C)[C@H](OC)CN(C)C3=O)c1 -3.01%
CCC(=O)Nc1ccc2c(c1)OC[C@H](C)N(CC1CCCCC1)C[C@@H](C)[C@H](OC)CN(C)C2=O -10.4%
CN(C)CC(=O)N[C@@H]1CC[C@H](CCn2cc(C3CCCC3)nn2)O[C@H]1CO -5.37%
O=C(C[C@@H]1CC[C@@H](NC(=O)c2ccc3c(c2)OCO3)[C@H](CO)O1)NCc1ccc(F)cc1 -0.86%
O=C(CN1CCOCC1)N[C@@H]1CC[C@@H](CCn2cc(C3CCCCC3)nn2)O[C@@H]1CO 3.73%
COc1cccc(S(=O)(=O)N[C@H]2C=C[C@@H](CC(=O)NCc3ccc(F)cc3)O[C@@H]2CO)c1 13.3%
C[C@@H]1CN([C@H](C)CO)C(=O)c2cc(NC(=O)CCCN(C)C)ccc2O[C@@H](C)CCCCO[C@H]1CN(C)CC1CCCCC1 -6.09%
O=C(C[C@@H]1CC[C@H](NC(=O)Nc2ccc(F)cc2)[C@H](CO)O1)NCc1ccccn1 -0.96%
O=C(Nc1ccccc1)Nc1ccc2c(c1)[C@@H]1C[C@@H](CC(=O)N3CCCCC3)O[C@H](CO)[C@@H]1O2 -1.6%
COc1cccc(-c2ccc3c(c2)O[C@H](CN(C)C(=O)c2ccccc2F)[C@@H](C)CN([C@@H](C)CO)S3(=O)=O)c1 0.0695%
O=C(N[C@H]1CC[C@H](CCNS(=O)(=O)c2ccc(F)cc2)O[C@H]1CO)C1CCCC1 -3.3%
COc1cccc(S(=O)(=O)N[C@H]2C=C[C@H](CC(=O)NCc3ccc(Cl)cc3)O[C@@H]2CO)c1 7.24%
CO[C@@H]1CN(C)C(=O)c2ccc(NC(=O)C3CC3)cc2OC[C@@H](C)N(Cc2ccncc2)C[C@@H]1C 8.95%
O=C(C[C@@H]1C[C@@H]2c3cc(NC(=O)Nc4ccccc4F)ccc3O[C@@H]2[C@@H](CO)O1)NCCc1ccccc1 -11.7%
CCCNC(=O)Nc1ccc2c(c1)C(=O)N(C)C[C@H](OC)[C@H](C)CN(Cc1ccncc1)[C@H](C)CO2 -16.3%
CO[C@@H]1CN(C)C(=O)c2cc(NC(=O)C3CC3)ccc2OC[C@H](C)N(C(=O)c2ccccc2F)C[C@H]1C 3.97%
CO[C@@H]1CN(C)C(=O)c2ccc(NC(=O)Nc3c(C)noc3C)cc2OC[C@@H](C)N(C(=O)Nc2cccc(Cl)c2)C[C@H]1C -3.56%
O=C(NCC[C@H]1CC[C@@H](NC(=O)c2ccncc2)[C@@H](CO)O1)Nc1ccc(Cl)cc1 1.17%
CCCNC(=O)Nc1ccc2c(c1)OC[C@H](C)N(Cc1ccccc1)C[C@H](C)[C@H](OC)CN(C)C2=O -21.6%
O=C(C[C@@H]1C[C@H]2c3cc(NC(=O)CC4CC4)ccc3O[C@H]2[C@@H](CO)O1)NCc1ccc2c(c1)OCO2 -6.28%
O=C(C[C@@H]1C[C@@H]2c3cc(NC(=O)NC4CCCC4)ccc3O[C@@H]2[C@H](CO)O1)NCC(F)(F)F 3.2%
O=C(NCC[C@@H]1CC[C@@H](NC(=O)C2CCCC2)[C@H](CO)O1)c1cnccn1 -12%
CO[C@H]1CN(C)C(=O)c2ccc(NC(=O)c3cnccn3)cc2OC[C@@H](C)N(C(C)=O)C[C@H]1C 7.05%
C[C@@H]1CN([C@@H](C)CO)C(=O)c2cc(-c3cccnc3)cnc2O[C@H]1CN(C)Cc1ccc(-c2ccccc2)cc1 7.86%
CO[C@H]1CN(C)C(=O)c2cc(NS(=O)(=O)c3ccccc3)ccc2OC[C@H](C)NC[C@@H]1C 3.07%
O=C(N[C@@H]1CC[C@@H](CCNS(=O)(=O)Cc2ccccc2)O[C@@H]1CO)c1ccccc1F -4.43%
O=C(CCCCCCC(=O)Nc1ccccc1O)N/N=C/c1ccc(C(F)(F)F)cc1 -17.5%
CO[C@@H]1CN(C)C(=O)c2cc(NC(=O)C3CCOCC3)ccc2OC[C@@H](C)NC[C@@H]1C 5.55%
COc1cccc(-c2cnc3c(c2)C(=O)N([C@@H](C)CO)C[C@H](C)[C@H](CN(C)C(C)=O)O3)c1 1.62%

— PubChem BioAssay AID651548 (Broad Institute, 2012)
